Assay results from PubChem BioAssay AID720697 (Broad Institute, 2013).
Measured potencies and affinities stand elsewhere. Inconclusive results are not listed. Calls of active or inactive are those of the source.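 How the source made its calls: active means signal loss with fitted half-maximal concentration at or below twice the top valid tested dose in every test run; inconclusive means runs disagree, flat 30 to 70% signal loss, or poor fit; inactive means all runs flat, opposite direction, or potency beyond limit.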

Experiment: HEK293T cytotoxicity, dose response, cytotoxicity control for miR-122 modulator project, cell-based, inhibitor set, cherry-pick, set 2 (AID 720697)

Row | SMILES | outcome
1 | CNC(=O)C[C@H]1CC[C@@H]2[C@H](COc3ccc(NC(=O)Nc4cccc(F)c4)cc3C(=O)N2C)O1 | inactive
2 | CCN(C[C@@H]1N[C@@H](CO)[C@H]1c1ccc(-c2cccc(F)c2)cc1)C(=O)CN(C)C | inactive
3 | CCNC(=O)C[C@@H]1CC[C@H]2[C@@H](COc3ccc(NC(=O)Nc4ccc(F)cc4)cc3C(=O)N2C)O1 | inactive
4 | COc1ccc2[nH]c(=O)c(COC(=O)c3ccco3)cc2c1 | inactive
5 | COc1ccc(S(=O)(=O)N(C)C[C@@H]2Oc3cc(-c4cccc(F)c4)ccc3S(=O)(=O)N([C@@H](C)CO)C[C@H]2C)cc1 | inactive
6 | CC(C)C#Cc1ccc2c(c1)O[C@H](CN(C)C(=O)c1ccncc1)[C@H](C)CN([C@H](C)CO)S2(=O)=O | inactive
7 | O=C(Nc1nc(-c2cc3ccccc3o2)cs1)c1ccc(S(=O)(=O)N2CCCC2)cc1 | inactive
8 | O=c1c2cc(N3CCOCC3)ccc2[nH]c(=S)n1CCCN1CCCC1 | inactive
9 | CN1C(=O)c2cc(NS(=O)(=O)c3cccc(F)c3)ccc2OC[C@H]2O[C@@H](CC(=O)NCCN3CCCCC3)CC[C@H]21 | inactive
10 | Cc1c(CC(=O)NCCCC(=O)O)c(=O)oc2cc3occ(-c4ccccc4)c3cc12 | inactive
11 | CN1C(=O)c2cc(NC(=O)c3cccs3)ccc2OC[C@@H]2O[C@H](CC(=O)NCCN3CCCCC3)CC[C@H]21 | inactive
12 | COc1cccc(NC(=O)N2[C@H](CO)[C@@H](c3ccccc3)[C@H]2CNCC(C)C)c1 | inactive
13 | CCC(=O)N(C)C[C@H]1Oc2cc(C#Cc3ccccc3)ccc2S(=O)(=O)N([C@H](C)CO)C[C@H]1C | inactive
14 | CCNC(=O)C[C@H]1CC[C@@H]2[C@@H](COc3ccc(NC(=O)Nc4cccc(Cl)c4)cc3C(=O)N2C)O1 | inactive
15 | Cc1cc(C(=O)Nc2ccc3c(c2)C(=O)N(C)[C@@H]2CC[C@@H](CC(=O)N[C@H](C)c4ccccc4)O[C@H]2CO3)no1 | inactive
16 | CC(C)(C)c1cc(NCCCn2ccnc2)n2ncc(-c3ccc(Cl)cc3)c2n1 | inactive
17 | CC(=O)Nc1ccc2c(c1)C(=O)N(C)[C@H]1CC[C@H](CC(=O)Nc3ccccc3Cl)O[C@@H]1CO2 | inactive
18 | C[C@@H]1CN([C@H](C)CO)S(=O)(=O)c2ccc(C3=CCCCC3)cc2O[C@@H]1CN(C)C(=O)Cc1ccncc1 | inactive
19 | CC(=O)c1cccc(S(=O)(=O)NCC2CCCCC2)c1 | inactive
20 | CN1C(=O)c2cc(NC(=O)c3cccc(F)c3)ccc2OC[C@@H]2O[C@H](CC(=O)Nc3ccccc3)CC[C@H]21 | inactive
21 | CO[C@H]1CN(C)C(=O)c2cc(NC(C)=O)ccc2OC[C@@H](C)N(C(=O)c2ccccn2)C[C@H]1C | inactive
22 | CN1C(=O)c2cc(NC(=O)c3ccc(C(F)(F)F)cc3)ccc2OC[C@@H]2O[C@@H](CC(=O)NCc3ccc4c(c3)OCO4)CC[C@@H]21 | inactive

Row | SMILES | outcome
23 | COC(=O)C[C@@H]1CC[C@@H]2[C@@H](COc3ccc(NC(=O)c4cscn4)cc3C(=O)N2C)O1 | inactive
24 | C/C=C/c1ccc([C@@H]2[C@@H](CO)N(S(C)(=O)=O)[C@H]2CN(C)C(=O)CC)cc1 | inactive
25 | O=C(Nc1ccc(Cl)cc1)N1C[C@H]2[C@@H](c3ccccc31)[C@H](CO)N2CC1CCCCC1 | inactive
26 | Cc1nn(C)cc1NC(=O)C[C@@H]1CC[C@@H]2[C@H](COc3ccc(NC(=O)Nc4cccc(Cl)c4)cc3C(=O)N2C)O1 | inactive
27 | C[C@@H]1CN([C@H](C)CO)S(=O)(=O)c2ccc(C3=CCCCC3)cc2O[C@@H]1CN(C)C(=O)Nc1ccc2c(c1)OCO2 | inactive
28 | CN1C(=O)c2cc(NS(=O)(=O)c3ccc(Cl)cc3)ccc2OC[C@@H]2O[C@H](CC(=O)N3CCc4ccccc4C3)CC[C@H]21 | inactive
29 | O=C(N/N=C/c1ccco1)c1cccc(N2CCCC2=O)c1 | inactive
30 | CNC[C@@H]1Oc2cc(C#CC3CCCCC3)ccc2S(=O)(=O)N([C@@H](C)CO)C[C@@H]1C | inactive
31 | Cc1ccc(-n2ncc(C(=O)Nc3cc(Cl)ccc3C)c2C2CCNCC2)cc1C | inactive
32 | CCCNC(=O)N1C[C@@H]2[C@H](c3ccccc31)[C@@H](CO)N2Cc1cc(F)ccc1F | inactive
33 | Cc1ccnc(Nc2nc(-c3c(C)nc4sccn34)cs2)c1 | inactive
34 | C/C=C/c1ccc([C@H]2[C@@H](CO)N(C(=O)CC)[C@H]2CNC(=O)CC)cc1 | inactive
35 | CNC(=O)C[C@@H]1CC[C@@H]2[C@@H](COc3ccc(NC(=O)Nc4ccccc4OC)cc3C(=O)N2C)O1 | inactive
36 | CCCNC(=O)C[C@@H]1CC[C@@H]2[C@@H](COc3ccc(NC(=O)Nc4ccccc4F)cc3C(=O)N2C)O1 | inactive
37 | COc1ccc(-c2cc(C3CCN(c4ccc(C(C)=O)cc4[N+](=O)[O-])CC3)[nH]n2)cc1 | inactive
38 | CC(C)C(=O)Nc1ccc2c(c1)C(=O)N(C)[C@H]1CC[C@H](CC(=O)Nc3cccc(F)c3)O[C@@H]1CO2 | inactive
39 | Cc1ccccc1-c1ccc([C@@H]2[C@H](CO)N3CCCCN(C(=O)Nc4cccc(F)c4)C[C@@H]23)cc1 | inactive
40 | COCC(=O)NC[C@H]1N[C@H](CO)[C@H]1c1ccc(C2=CCCC2)cc1 | inactive
41 | CCOC(=O)c1nc(C)n(-c2ccc(Cl)cc2Cl)n1 | inactive
42 | C[C@@H]1CN([C@H](C)CO)S(=O)(=O)c2ccc(/C=C/c3ccccc3)cc2O[C@@H]1CN(C)C(=O)c1cccnc1 | inactive
43 | CCCNC(=O)C[C@H]1CC[C@@H]2[C@@H](COc3ccc(NC(=O)c4ccc5c(c4)OCO5)cc3C(=O)N2C)O1 | inactive
44 | COc1cccc(CNC(=O)C[C@@H]2CC[C@@H]3[C@H](COc4ccc(NC(C)=O)cc4C(=O)N3C)O2)c1 | inactive

Row | SMILES | outcome
45 | CN1C(=O)c2cc(NC(=O)c3cccc(F)c3)ccc2OC[C@H]2O[C@@H](CC(=O)O)CC[C@@H]21 | inactive
46 | CCN(C[C@@H]1[C@@H](c2ccc(C3=CCCCC3)cc2)[C@@H](CO)N1CC1CC1)C(C)=O | inactive
47 | CCNC(=O)C[C@@H]1CC[C@@H]2[C@@H](COc3ccc(NC(=O)c4ccccc4)cc3C(=O)N2C)O1 | inactive
48 | CCC(=O)N1[C@H](CO)[C@H](c2ccccc2)[C@@H]1CN(C(C)C)S(C)(=O)=O | inactive
49 | C/C=C/c1ccc([C@H]2[C@@H](CO)N(Cc3ccccn3)[C@H]2CNC(C)=O)cc1 | inactive
50 | COc1ccccc1C#Cc1ccc2c(c1)O[C@H](CN(C)Cc1cccnc1)[C@H](C)CN([C@@H](C)CO)S2(=O)=O | inactive
51 | CC(C)NC(=O)N(C)C[C@H]1Oc2cc(C#C[C@H](C)O)ccc2S(=O)(=O)N([C@@H](C)CO)C[C@H]1C | inactive
52 | CC(C)NC(=O)Nc1ccc2c(c1)C(=O)N(C)[C@H]1CC[C@H](CC(=O)NCC(F)(F)F)O[C@H]1CO2 | inactive
53 | COc1cc(NC(=O)c2c(F)c(F)c(F)c(F)c2F)c(OC)cc1Cl | inactive
54 | OCc1ccc(-c2nn(Cc3ccccc3)c3ccccc23)o1 | inactive
55 | CCNC(=O)C[C@@H]1CC[C@H]2[C@H](COc3ccc(NC(=O)c4ccccc4)cc3C(=O)N2C)O1 | inactive
56 | COc1ccc(C#Cc2ccc3c(c2)O[C@@H](CN(C)C(=O)CN2CCOCC2)[C@@H](C)CN([C@H](C)CO)S3(=O)=O)cc1 | inactive
57 | COCCN(C[C@@H]1[C@H](c2ccccc2)[C@@H](CO)N1C(=O)C1CCC1)C(C)=O | inactive
58 | CCNC(=O)C[C@@H]1CC[C@H]2[C@@H](COc3ccc(NC(=O)c4ccc(C(F)(F)F)cc4)cc3C(=O)N2C)O1 | inactive
59 | C[C@@H]1CN([C@@H](C)CO)S(=O)(=O)c2ccc(C#Cc3ccncc3)cc2O[C@@H]1CN(C)C(=O)C1CCOCC1 | inactive
60 | CCCCC(=O)OCC(=O)c1[nH]c(C)c(C(=O)OCC)c1C | inactive
61 | CCC(=O)N1[C@@H](CO)[C@H](c2ccccc2)[C@@H]1CN(C(C)C)S(C)(=O)=O | inactive
62 | CN1C(=O)c2cc(NC(=O)Nc3cccc(Cl)c3)ccc2OC[C@@H]2O[C@H](CC(=O)NCCc3ccncc3)CC[C@H]21 | inactive
63 | N#Cc1cccc(NC(=O)Nc2cccs2)c1 | inactive
64 | CN1C(=O)c2cc(NC(=O)c3cccc(F)c3)ccc2OC[C@H]2O[C@@H](CC(=O)O)CC[C@H]21 | inactive
65 | COCC(=O)Nc1ccc2c(c1)C(=O)N(C)[C@@H]1CC[C@@H](CC(=O)NC3CCCC3)O[C@H]1CO2 | inactive
